Bioassay records deposited in PubChem BioAssay by National Center for Advancing Translational Sciences (NCATS).
DT40 TDP1 CPT: qHTS for Inhibitors of human tyrosyl-DNA phosphodiesterase 1 (TDP1): qHTS in cells in presence of CPT; chicken DT40 Tdp1-/-;hTDP1 cells + 20 nM CPT, ATP luminescence, 48 h; Potency, µM (series often up to 46.2 µM), inactives show top-dose activity change, negative = growth inhibition, actives largely listed as inhibitors; actives 12% (n = 420,000); also: potency is read from the fitted curve at half-maximal effect; nearly all actives have a fitted effect of over 55% in size
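Chicken DT40 Tdp1-/- cells stably complemented with human TDP1 were seeded at 400 cells/well in medium containing 20 nM camptothecin, exposed to pin-transferred compounds, and grown at 37 °C for at least 48 hr. Viability was read as ATP luminescence.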
HT1080-NT tox: qHTS for induction of synthetic lethality in tumor cells producing 2HG: qHTS for the HT-1080-NT fibrosarcoma cell line. Potency, µM (titrated, usually from 46.1 µM), inactives show at the top dose activity, negative = less viability, usual class: cytotoxic. actives 1.6% (n = 360,000). HT-1080-NT fibrosarcoma viability, CellTiter-Glo ATP luminescence, 48 h. AID 686970, 2013;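 also: NT is the 2HG producing partner of a matched IDH1 knockdown line; potency is read from the fitted curve at half-maximal effect; 0% = DMSO-treated cells and -100% = media-only wells without cells; nearly all actives have a fitted effect of over 55% in size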
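Fibrosarcoma NT cells, 750 per well in 5% FBS RPMI, were exposed to compound for 48 hours. Viability: CellTiter-Glo luminescence.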
IL1B secr inh: qHTS for Inhibitors of Inflammasome Signaling: IL-1-beta AlphaLISA Primary Screen. THP-1 LPS/ATP IL-1B secretion, AlphaLISA, 16 h; active compounds read low. actives 4.7% (n = 360,000). AID 743279, 2014. activity change, % at 57.5 µM; in the data active = activity change below about -50%; inconclusive = mostly about -30% to -49%
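Secreted IL-1B measured by AlphaLISA bead assay after 16 h compound exposure of THP-1 cells; compounds (final up to 57.5 uM) added 1 h before LPS (250 ng/mL) and ATP (1.25 mM) stimulation; lower signal means less secretion.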
TDP1 cell noCPT: qHTS for Inhibitors of human tyrosyl-DNA phosphodiesterase 1 (TDP1): qHTS in cells in absence of CPT | Potency, µM (highest dose often 46.2 µM), without a hit: at the highest dose activity change, negative = growth inhibition, most hits filed as inhibitors | DT40 Tdp1-/- hTDP1 cells, no CPT, ATP luminescence, 48 h | actives 15% (n = 420,000) | AID 686978, 2013; also: potency is read from the fitted curve at half-maximal effect; nearly all actives have a fitted effect of over 55% in size
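Chicken DT40 Tdp1-/- cells stably complemented with human TDP1 were seeded at 400 cells/well with DMSO in place of 20 nM camptothecin. After compound pinning, cells grew at least 48 hr at 37 °C; viability read by CellTiter-Glo luminescence.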
HT1080 IDH1KD tx: qHTS for induction of synthetic lethality in tumor cells producing 2HG: qHTS for the HT-1080-IDH1KD cell line; actives 2% (n = 360,000); HT-1080 IDH1 knockdown viability, ATP luminescence, 48 h; Potency, µM (series often up to 46.1 µM), for the others: at the top dose activity, negative = toxicity, most hits filed as cytotoxic;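 also: potency is read from the fitted curve at half-maximal effect; 0% = DMSO wells and -100% = cell-free medium wells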
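IDH1KD HT-1080 cells, 750/well, RPMI + 5% FBS; compound pinned after 2 h settling; 48 h, 37 °C; CellTiter-Glo luminescence; % activity normalised to DMSO and no-cell wells; curves fitted, classed by r2 and efficacy.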
Starred values were filed as active, the others as inactive; ? = inconclusive; nt = not tested or not shown; ! = not confirmed by another sample; [ ] = dose if it differs, or a comment. A selection: hits, their analogues and other compounds. The true share with any hit is near 19%. Unless noted, calls follow the shape of the dose curve; as a rule, active = well fitted curve in the direction sought with a large enough effect; inconclusive = small, poorly fitted or top-dose-only effect, or another doubt; inactive = no such curve, though single readings can be large; an effect the other way counts as inactive or inconclusive. Unless noted, % is scaled to controls: 0 for no effect and ±100 for the full control effect.

SMILES	DT40 TDP1 CPT	HT1080-NT tox	IL1B secr inh	TDP1 cell noCPT	HT1080 IDH1KD tx
Cc1cc(C#N)c(C)n1-c1cc(S(=O)(=O)N2CCOCC2)ccc1N1CCCC1	16µM*	-2%	-9	15µM*	-5%
O=C1N(c2ccccc2)c2ccccc2[C@]12C[C@H](O)CO2	10%	12%	-4	6%	11%
COc1ccc(NC(=O)C2=C(C)Nc3c(C(=O)Nc4ccc(C)cc4)cnn3C2c2cccc(Cl)c2)cc1 (centres undefined)	?	nt	nt	-27%	nt
Cc1ccc(CNC(=O)C2CCN(C(=O)Nc3ccc(C)cc3)CC2)cc1	?	1%	10	-17%	-12%
COc1ccc(NC(=O)COC(=O)C2CC2)c(OC)c1	0%	8%	7	-4%	6%
Cc1ccc(NC(=O)Nc2nc(-c3ccc(C)s3)cs2)cc1	?	-18%	-4	12µM*	-29%
COc1ccccc1N(C)S(=O)(=O)c1ccc(C(=O)Nc2cccc(S(=O)(=O)N3CCOCC3)c2)cc1	?	-14%	-9	10µM*	?
CN(C)c1ccc(CNC(=O)CCn2c(=O)c3cccn3c3ccc(F)cc32)cc1	-5%	nt	nt	-15%	nt
O=C(COc1ccccc1)Nc1cccc(S(=O)(=O)N2CCCC2)c1	-18%	4%	-2	-27%	4%
CCc1cccc(C)c1Nc1nn2c(=O)c3ccccc3nc2s1	12µM*	nt	nt	23µM*	nt
Cc1cc(C2CC(=O)Nc3ccccc3S2)c(C)s1 (centres undefined)	?	-1%	-3	?	9%
CC(C)(C)n1nnnc1C(c1ccc(Cl)cc1)N1CCCc2ccccc21 (centres undefined)	?	4%	29	15µM*	10%
O=C(NCc1ccco1)c1sc(=S)n2c1[nH]c(=O)c1ccccc12	-21%	-26%	-59*	?	?
O=C(NCc1cccnc1)c1cc(C2CCCCN2S(=O)(=O)c2ccc(F)cc2F)on1 (centres undefined)	?	4%	38	?	-6%
Nc1cccc2c1C(=O)N(c1ccccc1)C2=O	-1%	16%	0	-1%	2%
CCc1cc(-c2n[nH]c(C)c2-c2nc3ccccc3n2C)c(O)c(CN2CCN(C)CC2)c1O	-18%	?	-12	-10%	?
COc1ccccc1N1CCN(C(=O)CSc2nc3ccccc3nc2N2CCC(C)CC2)CC1	21µM*	-8%	?	23µM*	-3%
CCN(CC)c1ccc(/C=N/NC(=S)NC)c(O)c1	0.73µM*	-18%	91	0.52µM*	-17%
CCc1ccccc1NC(=O)Cn1nnc(C(=O)NCc2ccccc2Cl)c1N	?	nt	nt	0%	nt
Cc1ccc(C)c(N(C)S(=O)(=O)c2ccc3[nH]cc(C(=O)NCCN4CCOCC4)c(=O)c3c2)c1	-24%	-2%	-63*	?	1%
COc1ccc2c(c1)c1c(c(=O)n(-c3ccccc3)c(=O)n1CC(=O)Nc1ccc(C)c(C)c1)n2C	0%	nt	nt	0%	nt
CS(=O)(=O)N(CC(=O)N1CCN(c2ccccc2)CC1)c1ccc(Cl)c(C(F)(F)F)c1	?	-9%	0	?	-19%
CC[N+](C)(CC)CC(=O)OCC1C(C)C=C(C)CC1C (centres undefined)	?	11%	-11	8.2µM*	5%
C/C(=N\Nc1cc(N2CCCCC2)nc(C)n1)c1ccc(Br)cc1	13µM*	?	-51*	5.8µM*	?
O=C(NCC(c1ccco1)N1CCc2ccccc21)C(=O)Nc1ccccc1F (centres undefined)	?	-3%	-7	18µM*	-18%
SMILES	DT40 TDP1 CPT	HT1080-NT tox	IL1B secr inh	TDP1 cell noCPT	HT1080 IDH1KD tx
Cc1ccc(C)c(NC(=O)C2CC(O)CN2C(=O)Oc2ccccc2)c1 (centres undefined)	4%	1%	6	2%	11%
COc1ccc(OC)c(NC(=O)Cn2c(=O)n(CC3CCCO3)c(=O)c3cc(OC)c(OC)cc32)c1 (centres undefined)	-16%	-1%	-3	-21%	-2%
CSCCC1NC(=O)N(CC(=O)Nc2c(Cl)cc(Cl)cc2Cl)C1=O (centres undefined)	16µM*	-3%	-5	?	?
Cc1c(C(=O)N2CCN(c3ccc(F)cc3)CC2)sc2nc3n(c(=O)c12)CCC3	?	4%	-18	?	7%
CCOC(=O)C1=C(C)OC(N)=C(C#N)C1c1c(C)nn(-c2ccccc2)c1Cl (centres undefined)	-30%	-1%	-10	?	-3%
C[C@]1(C(=O)NCCCNc2ncc(C(F)(F)F)cc2Cl)C=C[C@@H](Cc2ccccc2)N1C(=O)c1ccccc1	?	-19%	?	26µM*	-21%
COC(=O)C(NC(=O)C(NC(=O)C1CCC(C)CC1)C(C)C)C(C)C (centres undefined)	-12%	9%	-4	-22%	4%
COC(=O)Cn1c(=NC(=O)c2ccc(OC)cc2)sc2cc(OC)ccc21	?	0%	-4	9.2µM*	9%
COc1ccc(CCNC(=O)COC(=O)/C=C/c2ccc(OC)c(OC)c2)cc1	-1%	7%	0	13%	6%
COc1ccccc1CCNC(=O)c1cc(-c2ccncc2)nc2ccc(Br)cc12	?	1%	-3	21µM*	-4%
CCCN1CCc2nc(SCC(=O)Nc3ccc(C)c(Cl)c3)[nH]c(=O)c2C1	?	-1%	-8	18µM*	-2%
CC(=O)c1ccc(N2C(=O)N(Cc3ccccc3C#N)c3ccccc3S2(=O)=O)cc1	16µM*	nt	nt	?	nt
CC1CN(CC(=O)NCC2(N3CCOCC3)CCCC2)Cc2cc(Cl)ccc2O1 (centres undefined)	5%[9.04 µM]	nt	nt	?	nt
COc1ccc(-c2nc(CS(=O)CC(=O)NC3CCCc4ccccc43)c(C)o2)cc1OC (centres undefined)	?	-1%	-17	?	0%
COC(=O)Nc1csc2c1NC(=O)CCCC2	-1%	12%	?	3%	21%
CC1CCCCC12NC(=O)N(CC(=O)OCc1ccc(Br)cc1)C2=O (centres undefined)	-28%	-5%	20	?	-7%
Cn1c(N)c(C(=O)COC(=O)CCCOc2ccc(Cl)cc2Cl)c(=O)n(C)c1=O	10%	3%	-11	-8%	10%
O=C(Nc1ccccc1O)C(c1ccccc1)c1ccccc1	?	?	-64*	7.3µM*	-16%
C=CCC[C@@H](Cc1ccc(F)cc1)C(=O)OC[C@H](Cc1c[nH]c2ccccc12)NC(=O)[C@@H](CC=C)CC(=O)N[C@@H](CO)Cc1ccccc1	21µM*	-2%	-3	?	-1%
